# Data taken from the supplement of paper PMC6992640.
# How the values were obtained:
# HCI01 = cells of a triple-negative basal-like breast cancer xenograft; experiment: cell viability of combination (% of vehicle); higher = less cytotoxic; settings: 1 µM; 72 h; partner dose: 10 nM
# Experimental: (§1)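 PDX cells were treated for 72 h with each drug at 1 µM plus afatinib (10 nM; 1 µM for WHIM30). Luciferase viability is expressed as percent of vehicle.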
# WHIM2 = cells of a triple-negative basal-like breast cancer xenograft; experiment: as above; settings: 1 µM; 72 h; partner dose: 10 nM
# Experimental: as §1
SMILES,cell viability of combination (HCI01),cell viability of combination (WHIM2)
CCCSc1nc(NC2CC2c2ccc(F)c(F)c2)c2nnn(C3CC(OCCO)C(O)C3O)c2n1 (centres undefined) [Ticagrelor] + CN(C)C/C=C/C(=O)Nc1cc2c(Nc3ccc(F)c(Cl)c3)ncnc2cc1O[C@H]1CCOC1 [Afatinib],57.8,43
CCN1CCN(Cc2ccc(Nc3ncc(F)c(-c4cc(F)c5nc(C)n(C(C)C)c5c4)n3)nc2)CC1.CS(=O)(=O)O + CN(C)C/C=C/C(=O)Nc1cc2c(Nc3ccc(F)c(Cl)c3)ncnc2cc1O[C@H]1CCOC1 [Afatinib],40.5,82.2
CS(=O)(=O)CCNCc1ccc(-c2ccc3ncnc(Nc4ccc(OCc5cccc(F)c5)c(Cl)c4)c3c2)o1.Cc1ccc(S(=O)(=O)O)cc1.Cc1ccc(S(=O)(=O)O)cc1 [Lapatinib Ditosylate] + CN(C)C/C=C/C(=O)Nc1cc2c(Nc3ccc(F)c(Cl)c3)ncnc2cc1O[C@H]1CCOC1 [Afatinib],41.6,36.7
COCCOC(=O)C1=C(C)NC(C)=C(C(=O)OCC=Cc2ccccc2)C1c1cccc([N+](=O)[O-])c1 (centres undefined) [Cilnidipine] + CN(C)C/C=C/C(=O)Nc1cc2c(Nc3ccc(F)c(Cl)c3)ncnc2cc1O[C@H]1CCOC1 [Afatinib],48.9,40.4
CC1=C(C(=O)OC(C)C)C(c2cccc([N+](=O)[O-])c2)C(C(=O)OC2CN(C(c3ccccc3)c3ccccc3)C2)=C(N)N1 (centres undefined) [Azelnidipine] + CN(C)C/C=C/C(=O)Nc1cc2c(Nc3ccc(F)c(Cl)c3)ncnc2cc1O[C@H]1CCOC1 [Afatinib],56.7,43
Cc1ccc(C(=O)N(CCCN)C(c2nc3cc(Cl)ccc3c(=O)n2Cc2ccccc2)C(C)C)cc1 (centres undefined) + CN(C)C/C=C/C(=O)Nc1cc2c(Nc3ccc(F)c(Cl)c3)ncnc2cc1O[C@H]1CCOC1 [Afatinib],50.5,35.8
O=C1C=CC=CC1=C1NC(=C2C=CC=CC2=O)N(c2ccc(C(=O)O)cc2)N1 [Deferasirox] + CN(C)C/C=C/C(=O)Nc1cc2c(Nc3ccc(F)c(Cl)c3)ncnc2cc1O[C@H]1CCOC1 [Afatinib],43.2,42.2
CN(C)CC=CC(=O)Nc1cc2c(Nc3ccc(F)c(Cl)c3)ncnc2cc1OC1CCOC1 (centres undefined) [Afatinib (BIBW2992)] + CN(C)C/C=C/C(=O)Nc1cc2c(Nc3ccc(F)c(Cl)c3)ncnc2cc1O[C@H]1CCOC1 [Afatinib],44.6,32.4
CC[C@@]1(O)C(=O)OCc2c1cc1n(c2=O)Cc2cc3c(CN(C)C)c(O)ccc3nc2-1 [Topotecan] + CN(C)C/C=C/C(=O)Nc1cc2c(Nc3ccc(F)c(Cl)c3)ncnc2cc1O[C@H]1CCOC1 [Afatinib],40.1,31.4
CC(C)CC(NC(=O)C(CCc1ccccc1)NC(=O)CN1CCOCC1)C(=O)NC(Cc1ccccc1)C(=O)NC(CC(C)C)C(=O)C1(C)CO1 (centres undefined) [Carfilzomib (PR-171)] + CN(C)C/C=C/C(=O)Nc1cc2c(Nc3ccc(F)c(Cl)c3)ncnc2cc1O[C@H]1CCOC1 [Afatinib],17.5,26.7
Cl.Clc1ccccc1CN1CCc2sccc2C1 [Ticlopidine HCl] + CN(C)C/C=C/C(=O)Nc1cc2c(Nc3ccc(F)c(Cl)c3)ncnc2cc1O[C@H]1CCOC1 [Afatinib],57.8,47.9
CNC(=O)c1cc(Oc2ccc(NC(=O)Nc3ccc(Cl)c(C(F)(F)F)c3)cc2)ccn1.Cc1ccc(S(=O)(=O)O)cc1 [Sorafenib Tosylate] + CN(C)C/C=C/C(=O)Nc1cc2c(Nc3ccc(F)c(Cl)c3)ncnc2cc1O[C@H]1CCOC1 [Afatinib],46.6,42.4
COc1ccc(CN2CCN(C(c3ccc(F)cc3)c3ccc(F)cc3)CC2)c(OC)c1OC.Cl.Cl [Lomerizine HCl] + CN(C)C/C=C/C(=O)Nc1cc2c(Nc3ccc(F)c(Cl)c3)ncnc2cc1O[C@H]1CCOC1 [Afatinib],57.7,50.9
CNCCC(Oc1ccc(C(F)(F)F)cc1)c1ccccc1.Cl (centres undefined) [Fluoxetine HCl] + CN(C)C/C=C/C(=O)Nc1cc2c(Nc3ccc(F)c(Cl)c3)ncnc2cc1O[C@H]1CCOC1 [Afatinib],46.4,43.8
Clc1ccc(C(Cn2ccnc2)OCc2ccsc2Cl)c(Cl)c1 (centres undefined) [Tioconazole] + CN(C)C/C=C/C(=O)Nc1cc2c(Nc3ccc(F)c(Cl)c3)ncnc2cc1O[C@H]1CCOC1 [Afatinib],65.4,47.5
CNC(=O)c1cc(Oc2ccc(NC(=O)Nc3ccc(Cl)c(C(F)(F)F)c3)c(F)c2)ccn1.Cl [Regorafenib hydrochloride] + CN(C)C/C=C/C(=O)Nc1cc2c(Nc3ccc(F)c(Cl)c3)ncnc2cc1O[C@H]1CCOC1 [Afatinib],52,43.3
CCN(CC)CCNC(=O)c1c(C)[nH]c(C=C2C(=O)Nc3ccc(F)cc32)c1C [Sunitinib] + CN(C)C/C=C/C(=O)Nc1cc2c(Nc3ccc(F)c(Cl)c3)ncnc2cc1O[C@H]1CCOC1 [Afatinib],38.8,25.7
